Publication PMC7819943, “Rice protein-binding microarrays: a tool to detect cis-acting elements near promoter regions in rice”
Whole data set: some 68,000 sequences, median “fluorescence intensity (a.u.)” near 9,100, cut for the highest 2% near 16,000. The list comes from a sample in which the highest values are over-represented; it also holds similar and randomly drawn sequences.

These sequences were tested against OsWRKY34 (Oryza sativa, UniProt Q0JBA9 1-250) (assay: protein-binding microarray (RPBM); PBS, 2% BSA, 51.3 ng/ul salmon testes DNA, 50 uM zinc acetate, 200 nM TF, 25 C, 1 h; high values mean tight binding). Conditions: protein: recombinant; tags: N-terminal polyhistidine and DsRed monomer fusion (pET32a); label: CyDye5-dUTP incorporated in the synthesized complementary strand; 3' TTTTT single-stranded linker to array surface; dsDNA, one strand shown.
Chain of OsWRKY34 (Q0JBA9 entry or part of it): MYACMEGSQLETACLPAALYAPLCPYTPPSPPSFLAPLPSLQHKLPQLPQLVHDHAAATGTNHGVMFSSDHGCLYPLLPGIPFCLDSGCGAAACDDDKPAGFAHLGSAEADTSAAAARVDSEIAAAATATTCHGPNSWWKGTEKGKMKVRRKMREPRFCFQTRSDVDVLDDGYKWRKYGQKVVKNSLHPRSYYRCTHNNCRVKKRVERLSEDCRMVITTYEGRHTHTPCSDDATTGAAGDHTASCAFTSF
Outline: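 Binding signal is reported as fluorescence intensity per feature (arbitrary units) from an Axon 4000B scanner. Incubation used 200 nM of each Ni–NTA-purified, N-terminally polyhistidine- and DsRed-fused transcription factor from E. coli BL21-CodonPlus on a double-stranded custom Agilent array for 1 h at 25 °C, with 50 µM zinc acetate in the buffer, followed by washing.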
For “GGAGATCTTATACCCGATTTTACTGTTGAGGATTGTGACTCGGAGTCACCTAGTGCAG”, the binding signal was 8640 fluorescence intensity (a.u.). For “TTCTTTTTTTGTGGGGAGAGGCGGGCTGTTTTTTTCTTGCCGGAGTCACCTAGTGCAG”, the binding signal was 15900 fluorescence intensity (a.u.). “TCTAGGGTTAGGGTTTCGTGATTTTTGGTTTTTTATTTTTCGGAGTCACCTAGTGCAG” was tested, and the binding signal was 16900 fluorescence intensity (a.u.). For “GTGGGTTCTTTGTGGGGTCTCTTATAGTTTTCACTGCCAGCGGAGTCACCTAGTGCAG”, the binding signal was 20500 fluorescence intensity (a.u.). With “CTCCCTCCATCCCAAAATGTTTGACGCCGTTGACTTTTTACGGAGTCACCTAGTGCAG” the binding signal was 15900 fluorescence intensity (a.u.). With “GGCGGAGGGAGGGAGGGGAAGTCGGTGGTGAGGTGGCGTGCGGAGTCACCTAGTGCAG” the binding signal was 12900 fluorescence intensity (a.u.). With “CTTCTGCTTCTGGTTCTGGTTCGCCTTCCTAGTTCCTACCCGGAGTCACCTAGTGCAG” the binding signal was 8330 fluorescence intensity (a.u.). In the case of “TGAGTGGTGGGAGGAGTTAGCAAGTGGTTTGACCGTGGTTCGGAGTCACCTAGTGCAG”, the binding signal is reported as 11800 fluorescence intensity (a.u.). “TTTAAATGTATCATGTCATTGACTTTTTTATAATATTTGACGGAGTCACCTAGTGCAG” was tested, and the binding signal was 8120 fluorescence intensity (a.u.). “GAGAGCTTTGCGGCGGGCATGCGGGTGGGGATTCACCGCGCGGAGTCACCTAGTGCAG” was tested, and the binding signal was 10600 fluorescence intensity (a.u.). In the case of “ATTCCGCGCGCCGCCGCCGTCGCCGCCGCCGACGTCGCCGCGGAGTCACCTAGTGCAG”, the binding signal is reported as 8920 fluorescence intensity (a.u.). With “TACTGCCTCTCTCTGACCCCATTGACCAACTCCGTTGACCCGGAGTCACCTAGTGCAG” the binding signal was 15800 fluorescence intensity (a.u.). In the case of “GGTGGTCTTCTTTTTTTGCGGTGGAGTTGGATTTGGGTTGCGGAGTCACCTAGTGCAG”, the binding signal is reported as 13000 fluorescence intensity (a.u.). In the case of “GCCCTCGTCGTCGTCCGACCACCCGATCCCGACGAGAACCCGGAGTCACCTAGTGCAG”, the binding signal is reported as 8690 fluorescence intensity (a.u.). For “GGCGGCGGCGGCGGCGGCGGGGAGGAGGTGAAGGTGGAGGCGGAGTCACCTAGTGCAG”, the binding signal was 14100 fluorescence intensity (a.u.). “AATTAGTTCCTGGACTTTGTGTATTACTAGTACTACTCCACGGAGTCACCTAGTGCAG” was tested, and the binding signal was 8570 fluorescence intensity (a.u.). With “ACTTTTTAAAACATGTTTGACCGTTCATCTTATTTAAAAACGGAGTCACCTAGTGCAG” the binding signal was 8690 fluorescence intensity (a.u.). With “GTGTGTAGTGGTGTTTGTGCGCGGCCTCTAATATCATGTACGGAGTCACCTAGTGCAG” the binding signal was 11600 fluorescence intensity (a.u.). “AGTTTTTTCCTTTTAATCTCCGACTTCACCGGGTTTTTTCCGGAGTCACCTAGTGCAG” was tested, and the binding signal was 8260 fluorescence intensity (a.u.). In the case of “GCCAAGGCCTTACTGCTGCTTCTGTTTCTTGCCACCAATGCGGAGTCACCTAGTGCAG”, the binding signal is reported as 9650 fluorescence intensity (a.u.). With “GTTAACTTGCTTATATGGTACTAGAAGAAAAACTTAATGGCGGAGTCACCTAGTGCAG” the binding signal was 64900 fluorescence intensity (a.u.). In the case of “AAACTTCCCCGCGTACGATGACGCCAATACACATACATATCGGAGTCACCTAGTGCAG”, the binding signal is reported as 10700 fluorescence intensity (a.u.). “CGCCTCCGGCCTCCTCACGCACTGCCGCACCACGTCGCACCGGAGTCACCTAGTGCAG” was tested, and the binding signal was 9020 fluorescence intensity (a.u.). “TTTTGTTCGCTACTATAGGCCCACACGTCTGTGCCCATGGCGGAGTCACCTAGTGCAG” was tested, and the binding signal was 8660 fluorescence intensity (a.u.). In the case of “CCTAAATGTTTGACACCGTTGACTTTTTTAAACATATTTGCGGAGTCACCTAGTGCAG”, the binding signal is reported as 33000 fluorescence intensity (a.u.). “CTGAGAATTTAGGACCTGATCACTTTTATGACATTTTCAACGGAGTCACCTAGTGCAG” was tested, and the binding signal was 8610 fluorescence intensity (a.u.). With “ACATCCATCCACTCAACCCATTCTACCGTATTAAGCCAATCGGAGTCACCTAGTGCAG” the binding signal was 8192 fluorescence intensity (a.u.). With “CGGCTCGCTCAACCATACCACCTTTTCAAATTCATTTTTCCGGAGTCACCTAGTGCAG” the binding signal was 11600 fluorescence intensity (a.u.). For “GCTCCTCGTCGCCACCGATCCCCGCCGCCGGCTTGCCTCACGGAGTCACCTAGTGCAG”, the binding signal was 9340 fluorescence intensity (a.u.). In the case of “ACCACGTCCCTTTCCATTTTCCCTTGTTTTTTTTCCTCCTCGGAGTCACCTAGTGCAG”, the binding signal is reported as 11200 fluorescence intensity (a.u.). With “GTGGCTTGAAAGGTCTGTGTGTTCTTGTTTGGGATTGAGGCGGAGTCACCTAGTGCAG” the binding signal was 8440 fluorescence intensity (a.u.). For “AGGAGGGGAGGCGCGGCGGAGGAGAAGAGGTGGGGATGGACGGAGTCACCTAGTGCAG”, the binding signal was 10000 fluorescence intensity (a.u.). “CATGTTAGATGTTTTTTTTCTTGTTACTCTTTTTTATTTTCGGAGTCACCTAGTGCAG” was tested, and the binding signal was 13300 fluorescence intensity (a.u.). With “CATCGACTACCTGCCATTCTTCTACTCCAGGGTCTTCTCGCGGAGTCACCTAGTGCAG” the binding signal was 9510 fluorescence intensity (a.u.). For “GAGGGGAGGAAGAAGAGGTGGGTGAGAATGACACGTGGGGCGGAGTCACCTAGTGCAG”, the binding signal was 10600 fluorescence intensity (a.u.). “AGGCGAGCGAGGCGGGTGGGCGGGGAGCGAACCAACGACGCGGAGTCACCTAGTGCAG” was tested, and the binding signal was 8840 fluorescence intensity (a.u.). With “GTTCTCGATGTGTTCTAAAATTTTGTTGTTTATAATTTTTCGGAGTCACCTAGTGCAG” the binding signal was 8190 fluorescence intensity (a.u.). With “AAACTTAGCAAGAGCTCTGACCTATTGGAAAATTTTCTTTCGGAGTCACCTAGTGCAG” the binding signal was 9480 fluorescence intensity (a.u.). “GCTCGCTTTCTCAGGTCTTTCTCTTCCCCGTATCCCCACTCGGAGTCACCTAGTGCAG” was tested, and the binding signal was 10500 fluorescence intensity (a.u.). For “TTACAAGACTTAATTTCAAGGTCCGTCGATTGTCTCTCCACGGAGTCACCTAGTGCAG”, the binding signal was 8830 fluorescence intensity (a.u.). “CACCTTTTTTTAATTTTTTGGTTTCCAATTTTTATTTTTTCGGAGTCACCTAGTGCAG” was tested, and the binding signal was 10900 fluorescence intensity (a.u.). In the case of “TTTGTGGGGCTCTCTCTTTGATGCTTTCTTCTCTTTAGCTCGGAGTCACCTAGTGCAG”, the binding signal is reported as 10000 fluorescence intensity (a.u.).
